Holding throughout (experiment): NCI-60 one-dose screen, 48 h (100 = growth as untreated, 0 = no growth, -100 = all killed)
In one test the test system is HCT-15 colon. Conditions: 10 µM unless noted.
Another test concerns HT29 colon. Conditions: 10 µM unless noted.
A further test deals with SNB-75 CNS. The settings on record: 10 µM unless noted.
A further test deals with SNB-19 CNS. Conditions: 10 µM unless noted.
A further test has as its system U251 CNS. The settings on record: 10 µM unless noted.
In another test the test system is PC-3 prostate. The settings on record: 10 µM unless noted.
The test system of a further test is SK-MEL-5 melanoma. The settings on record: 10 µM unless noted.
A further test has as its system UACC-62 melanoma. Conditions: 10 µM unless noted.
The next test relates to LOX IMVI melanoma. The settings on record: 10 µM unless noted.
The subject of another test is SK-MEL-28 melanoma. The settings on record: 10 µM unless noted.
For a further test, the system named is EKVX NSCLC. Conditions: 10 µM.
Another test concerns SN12C renal. The settings on record: 10 µM unless noted.
Another test deals with ACHN renal. Conditions: 10 µM unless noted.
The subject of the next test is CAKI-1 renal. Conditions: 10 µM unless noted.
The subject of another test is A498 renal. The settings on record: 10 µM unless noted.
The next test relates to MOLT-4 leukemia. Conditions: 10 µM unless noted.
A further test has as its system SK-MEL-2 melanoma. Conditions: 10 µM unless noted.
The subject of a further test is UO-31 renal. Conditions: 10 µM unless noted.
The subject of a further test is TK-10 renal. The settings on record: 10 µM unless noted.
The subject of the next test is CCRF-CEM leukemia. The settings on record: 10 µM.

About 83,000 compounds went through this panel and 20% of them were active in at least one assay; those are over-represented in the sample as a whole.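 Plates (96-well) were seeded with cells, treated with compound at one concentration, and incubated for 48 hours before percent growth was determined.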 Unmarked numbers belong to inactive results. Active and inactive are the calls of the source. Rule for the calls: active = growth percent below 10; inactive = the rest.

For the compound `NCCCOc1cc2ccccc2cc1C(=O)Nc1ccc(Cl)cc1OC(=O)c1cc2ccccc2cc1OCCCN`, the growth in the test with HCT-15 colon was -82.2% (active); in the test on HT29 colon, -94.9% (active); with SNB-75 CNS, -86.5% (active); in the test with SNB-19 CNS, -61.5% (active); in the test on U251 CNS, -93.6% (active); in the test on PC-3 prostate it was -93% (active). Further, the growth in the test on SK-MEL-5 melanoma is -96.1% (active); in the test on UACC-62 melanoma, -71.1% (active); with LOX IMVI melanoma, -86.7% (active); in the test with SK-MEL-28 melanoma it was -89.3% (active); in the test on EKVX NSCLC, -53.7% (active); in the test on SN12C renal, -41.2% (active). Moreover, the growth in the test on ACHN renal was -96.7% (active); in the test with CAKI-1 renal, -75.7% (active); with A498 renal it was -96.1% (active); in the test with MOLT-4 leukemia, -17% (active).
Regarding `COC(=O)c1ccc2[nH]c(O)c(C(=Nc3ccc(N(C)C(=O)CN4CCN(C)CC4)cc3)c3ccc(N)cc3)c2c1`, the growth in the test on HCT-15 colon is 99.4%; in the test on HT29 colon it was 42.6%; with SNB-75 CNS it was 42.5%; in the test on SNB-19 CNS it was 83.9%; with U251 CNS, 82.2%; in the test on PC-3 prostate, 83.4%. The growth with UACC-62 melanoma is 110%; in the test on LOX IMVI melanoma, 74.6%; in the test with SK-MEL-28 melanoma, 87.1%; with SK-MEL-2 melanoma, 93.1%; in the test on EKVX NSCLC, 95.5%; with SN12C renal it was 50.4%. In addition, the growth in the test with UO-31 renal was 75.6%; in the test on TK-10 renal, 76.4%; in the test with ACHN renal, 94.7%; in the test on CAKI-1 renal it was 63.9%; in the test with A498 renal it was 92.7%; in the test with CCRF-CEM leukemia, 60.4%. For the same compound, the growth in the test on MOLT-4 leukemia was 52.3%.
As for `COC(=O)CC(=O)C(=O)OC`, the growth with HCT-15 colon is 103%; in the test on HT29 colon, 106%; in the test with SNB-75 CNS, 92.2%; in the test on SNB-19 CNS it was 107%; in the test on U251 CNS it was 102%; in the test on PC-3 prostate, 99.8%. The growth in the test on SK-MEL-5 melanoma is 101%; in the test on UACC-62 melanoma, 108%; in the test on LOX IMVI melanoma, 55.1%; in the test with SN12C renal, 107%; in the test on UO-31 renal it was 91.4%; in the test with ACHN renal, 100%. Further, the figures for the growth with CAKI-1 renal, with A498 renal and in the test with MOLT-4 leukemia were 133%, 113% and 97.9%, respectively.
In the case of `OCC(O)C(O)CC1SCCS1` (centres undefined), the growth is 104% in the test on HCT-15 colon; 101% in the test on HT29 colon; 94.7% in the test on SNB-75 CNS; 94.8% in the test on SNB-19 CNS; 99.9% in the test with U251 CNS; 102% in the test with PC-3 prostate. Further, the growth is 97.7% in the test on UACC-62 melanoma; 91.8% with LOX IMVI melanoma; 110% in the test with SK-MEL-28 melanoma; 107% in the test with SK-MEL-2 melanoma; 97.2% in the test on EKVX NSCLC; 97.9% in the test with SN12C renal. In addition, the growth was 78% with UO-31 renal; 96.5% in the test with TK-10 renal; 103% with ACHN renal; 98% with CAKI-1 renal; 101% in the test with A498 renal; 90.6% with CCRF-CEM leukemia. The growth in the test on MOLT-4 leukemia was 84.8%.

(Values after PubChem BioAssay (NCI).)
